Screening data as filed in PubChem.
TDP1 cell noCPT: qHTS for Inhibitors of human tyrosyl-DNA phosphodiesterase 1 (TDP1): qHTS in cells in absence of CPT; Potency, µM (highest dose often 46.2 µM), without a hit: at the highest dose activity change, negative = growth inhibition, actives largely listed as inhibitors; 15% of 420,000 active; DT40 Tdp1-/- hTDP1 cells, no CPT, ATP luminescence, 48 h; AID 686978, 2013; note: % is set by controls: 0 for no effect and ±100 for the full control effect; nearly all actives have a fitted effect of over 55% in size
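No-CPT arm: Tdp1-/-;hTDP1 DT40 cells (400/well) plus compounds, incubated ≥48 hr at 37 °C. Readout CellTiter-Glo luminescence.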
TDP1 inh: qHTS Assay for Inhibitors of Tyrosyl-DNA Phosphodiesterase (TDP1). Potency, µM (series often up to 130 µM), without a hit: at the top dose activity change, negative = inhibition, hits mostly inhibitors. recombinant TDP1, AlphaScreen DNA substrate cleavage. Tyrosyl-DNA phosphodiesterase 1 (Homo sapiens), Q9NUW8. 0.28% of 350,000 active; note: % is set by controls: 0 for no effect and ±100 for the full control effect; nearly all actives have a fitted effect of over 40% in size
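Here, a 5' biotin and 3' phosphotyrosine-FITC DNA oligonucleotide reports Tdp1 activity: intact substrate bridges AlphaScreen beads, while cleavage leaves a 3' phosphate and drops signal. All incubations at room temperature.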
TDP1 cell CPT: qHTS for Inhibitors of human tyrosyl-DNA phosphodiesterase 1 (TDP1): qHTS in cells in presence of CPT; chicken DT40 Tdp1-/-;hTDP1 cells + 20 nM CPT, ATP luminescence, 48 h; Potency, µM (top dose mostly 46.2 µM), inactives show at the top dose activity change, negative = growth inhibition, hits mostly inhibitors; 12% of 420,000 active; note: % is set by controls: 0 for no effect and ±100 for the full control effect; nearly all actives have a fitted effect of over 55% in size
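Chicken DT40 Tdp1-/- cells stably complemented with human TDP1 were seeded at 400 cells/well in medium containing 20 nM camptothecin, exposed to pin-transferred compounds, and grown at 37 °C for at least 48 hr. Viability was read as ATP luminescence.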
ClpP mod: qHTS Assay for Activators of ClpP; Potency, µM (highest dose often 57.5 µM), inactives show at the top dose activity change, negative = active; AID 651965, 2013; 1.9% of 340,000 active; purified B. subtilis ClpP, FRET peptide cleavage, 20 min; active = well fitted falling curve with a large enough effect; inconclusive = small, poorly fitted or top-dose-only effect; inactive = no such curve, though single readings can be large or run the other way; note: the source files actives as falling curves though it sought activators and does not explain the sign; nearly all actives have a fitted effect of over 65% in size
Target sequence (P80244 whole entry, looked up): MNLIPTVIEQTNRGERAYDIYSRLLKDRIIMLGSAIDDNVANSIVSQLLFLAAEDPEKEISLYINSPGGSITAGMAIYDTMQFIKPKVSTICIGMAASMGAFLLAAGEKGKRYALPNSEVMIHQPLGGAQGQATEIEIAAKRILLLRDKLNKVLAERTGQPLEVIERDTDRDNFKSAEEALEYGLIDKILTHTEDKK
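Buffer: 100 mM Tris/HCl pH8, 100 mM KCl, 0.05% low protease BSA, 2.5% glycerol, 0.01% Tween-20. ClpP 10 microg/mL final; 20 min RT; delta FRET normalized to ADEP and DMSO controls.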
* hit, by the source's call; ? = inconclusive; nt = no result given; + = active, no number; ! = not active in a repeat; [ ] = another dose, or the depositor's remark. Only some compounds are listed: those with a hit (about 17% of all), similar ones and a draw of the others. Unless noted, calls come from the whole dose curve; as a rule, active = well fitted curve in the direction sought with a large enough effect; inconclusive = small, poorly fitted or top-dose-only effect, or another doubt; inactive = no such curve, though single readings can be large; an effect the other way counts as inactive or inconclusive. Potency is the fitted concentration of half-maximal effect.

SMILES	TDP1 cell noCPT	TDP1 inh	TDP1 cell CPT	ClpP mod
CC1(C(=O)NNC(=O)c2cccc([N+](=O)[O-])c2)CC1(Br)Br (centres undefined)	1.6%	6.2%	-8.2%	0.7%
COc1ccc(CNC(=O)c2cnn3c(C)c(Cc4c(F)cccc4Cl)c(C)nc23)cc1	20.6µM*	0.0%	11.6µM*	3.9%
CC(NC(=O)CCn1c(=O)c2cccn2c2ccc(F)cc21)c1ccccc1 (centres undefined)	-14.2%	0.0%	-5.4%	-8.0%
O=C1CC(N2CCCCCC2)C(=O)N1c1ccc2c(c1)OCO2 (centres undefined)	6.31µM*	8.7%	3.66µM*	1.1%
CC(=O)Nc1ccc(/C=C/c2ccncc2)cc1	?	nt	?	3.7%
CS(=O)(=O)N1CCC(Oc2ccccc2C(=O)N2CCN(CC3CC3)CC2)CC1	-13.1%	2.4%	-6.4%	nt
O=S1(=O)C2CC3C=CC2(O3)C(O)C(Cc2ccccc2)N1Cc1cccc(C(F)(F)F)c1 (centres undefined)	nt	8.5%	nt	nt
CO[C@H]1[C@H](NC(=O)C(C)C)c2ccccc2C12CCN(Cc1c(C)nn(C)c1Cl)CC2	-11.6%	nt	5.2%	nt
C/C(=N\NC(=O)c1ccc(Cl)c(Cl)c1)c1ccc(Br)s1	1.46µM*	-0.6%	1.46µM*	-2.7%
Cc1sc2nc(CN(Cc3cccs3)C(=O)C3CC3)[nH]c(=O)c2c1C	9.2µM*	1.9%	16.4µM*	-3.3%
CON=C1C[C@]2(C[C@@H]3C[C@@H](C/C=C(\C)C[C@@H](C)/C=C/C=C4\CO[C@@H]5[C@H](O)C(C)=C[C@@H](C(=O)O3)[C@]45O)O2)O[C@H](/C(C)=C/C(C)C)[C@H]1C	21.1µM*!	nt	4.22µM*!	nt
CCOC(=O)c1ccc(/[N+]([O-])=C/c2ccccc2)cc1	?	5.4%	13µM*	3.5%
O=C(c1cc(COc2c(F)cccc2F)on1)N1CCC(c2ccccc2Cl)C1 (centres undefined)	-17.7%	0.0%	-0.8%	nt
Cc1cc(C(=O)Cn2nc(C(=O)O)c3ccccc3c2=O)c(C)n1-c1ccc(F)cc1	?	5.3%	29.1µM*	-1.1%
COc1ccc(-n2nc3c(N4CCC(C(=O)NCCc5ccccc5C)CC4)nnc(C)c3c2C)cc1	16.4µM*	5.8%	?	nt
COc1ccc(SCCN2CC[C@@H](NC(=O)OCc3ccccc3)CCC2=O)cc1	?	0.0%	?	1.4%
COc1cc(/C=C2\SC(=S)N(CCC(=O)N3CCN(C)CC3)C2=O)cc(OC)c1OC	14.6µM*	11.7%	?	nt
COc1cc2[nH]c3c(=O)n4c(nc3c2cc1OC)SCCC4	?	2.7%	?	nt
Cc1ccc(-n2nc(C)c3c(C)cc(=O)n(CC(=O)NC(C)c4ccccc4)c32)cc1 (centres undefined)	-10.9%	-0.6%	-13.9%	-1.4%
COc1cccc(-n2cnnc2SC(C)C(=O)NC2CCCC2)c1 (centres undefined)	-13.3%	-0.4%[56.1 µM]	-0.5%	-0.4%
c1ccc(-c2csc(-n3cccn3)n2)cc1	0.7%	-2.9%	9.3%	nt
CCc1nn2c(=O)c(S(=O)(=O)Nc3ccc(C)cc3C)c(C)nc2s1	?	2.5%	?	0.9%
CCOc1ccc(OCC)c(NC(=O)C2CCCN(S(=O)(=O)c3cccs3)C2)c1 (centres undefined)	16.4µM*	1.5%	?	-3.9%
CC(=O)N1CCN(C(=O)COC(=O)c2ccc(S(C)(=O)=O)cc2)CC1	7.9%	0.1%	19.0%	nt
COc1ccc(-c2nn(C)c3sc(C(=O)Nc4cc(OC)c(OC)c(OC)c4)cc23)cc1OC	6.51µM*	11.6%	18.4µM*	-24.0%
SMILES	TDP1 cell noCPT	TDP1 inh	TDP1 cell CPT	ClpP mod
COc1cc(/C=C2/SC(=S)N(CCC(=O)Nc3ccccc3)C2=O)cc(OC)c1OC	?	4.5%	?	nt
O=C(NCc1ccccc1Br)C1CCCN(C(=O)N2CCOc3ccccc32)C1 (centres undefined)	?	1.3%	?	-3.3%
COc1ccc(CNc2ccnc(-c3ccccc3OC)n2)c(OC)c1	23.1µM*	nt	13µM*	nt
CC1(C(=O)NS(=O)(=O)c2cccc(F)c2)CCN1C(=O)CC1CCCC1 (centres undefined)	4.6%	nt	-3.9%	0.7%
CN(CC(=O)Nc1ccc(Cl)cc1)CC(=O)Nc1cc(Cl)ccc1C#N	23.1µM*	0.0%	?	-2.1%
CCCCCc1c(O)c2ccccc2[nH]c1=O	1.2%	5.6%	-3.2%	25.1µM*
CSc1ncc(C(=O)NCc2ccc(F)cc2)c(-c2ccccc2)n1	+	2.5%	-13.0%	-1.7%
CCCC(=O)N1CCc2cc(OC)c(OC)cc2C1c1cc2cc3c(cc2[nH]c1=O)OCO3 (centres undefined)	-15.7%	nt	-23.6%	?
Cc1ccc2ccccc2c1NC(=O)CNCc1ccccc1	?	nt	-8.4%	-3.1%
N#C/C(=C\C=C\c1ccccc1[N+](=O)[O-])C(=O)NC1CCCCC1	9.2µM*	8.9%	9.2µM*	nt
COc1cc(OC)cc(C(=O)N[C@H](C(=O)NC2CCCc3ccccc32)C(C)C)c1 (some centres undefined)	16.4µM*	-2.8%	?	nt
Cc1cc(C(=O)NCCC2=CCCCC2)c(C)o1	18.4µM*	2.3%	?	-2.6%
O=C(Cc1ccc(F)cc1)NCCc1csc2nc(-c3ccc(Cl)cc3)nn12	20.6µM*	2.7%	?	-5.0%
COc1ccc(-c2[nH]c(-c3cccc(OC)c3)nc2SCC(=O)Nc2ccc3c(c2)OCO3)cc1	?	7.5%	16.4µM*	-6.8%
CNC(=O)c1cc(C(=O)c2ccc(F)cc2C(F)(F)F)c[nH]1	?	nt	?	1.6%
COc1cccc(-c2cnc3c(NC=O)cc(-c4ccc(N(C)C)cc4)cn23)c1	8.2µM*	nt	14.6µM*	-19.9%
COc1ccc(C[C@H]2CN3C(=NC[C@@H]3Cc3ccc(O)cc3)N2CCNC(=O)c2ccc(C)c(Br)c2)cc1	13µM*	6.4%	13µM*	-0.7%
[N-]=[N+]=Nc1nc2c(N)ncnc2n1C1OC(CO)C(O)C1O (centres undefined)	0.581µM*	15.6%[56.1 µM]	0.411µM*	nt
Cc1cc2nc(-c3cccc(Br)c3)c(Cc3ccccc3)n2c(C)c1Br	?	nt	16.4µM*	0.4%
COc1ccc(NC(=O)c2cccn(CC=C(C)C)c2=O)cc1	-27.5%	2.9%	-2.2%	nt
O=C(Cc1ccc(Cl)cc1)NNC(=S)NC(=O)c1cccnc1	-24.1%	7.6%	?	-1.4%
Cc1nn(Cc2ccc(C(=O)N3c4ccc(F)cc4CCC3C)o2)c(C)c1Br (centres undefined)	16.4µM*	2.2%	20.6µM*	-1.8%
CCS(=O)(=O)NCCCc1ccccc1	?	8.7%	20.6µM*	0.3%
